# Source: PubChem (several laboratories)
# In the library only some 1.6% were active in any assay of this set; here they are far more common.
# ATG4B inh: blocks human ATG4B protease cleavage of LC3 substrate | Q9Y4P1 | ATG4B cleavage of LC3-PLA2, NBD-HPC fluorescence, 1 h | inhibition, % at 8.33 µM | 0.51% of 340,000 active | AID 504462; in the data active = inhibition above about 40%
# Target sequence (Q9Y4P1 whole entry, looked up): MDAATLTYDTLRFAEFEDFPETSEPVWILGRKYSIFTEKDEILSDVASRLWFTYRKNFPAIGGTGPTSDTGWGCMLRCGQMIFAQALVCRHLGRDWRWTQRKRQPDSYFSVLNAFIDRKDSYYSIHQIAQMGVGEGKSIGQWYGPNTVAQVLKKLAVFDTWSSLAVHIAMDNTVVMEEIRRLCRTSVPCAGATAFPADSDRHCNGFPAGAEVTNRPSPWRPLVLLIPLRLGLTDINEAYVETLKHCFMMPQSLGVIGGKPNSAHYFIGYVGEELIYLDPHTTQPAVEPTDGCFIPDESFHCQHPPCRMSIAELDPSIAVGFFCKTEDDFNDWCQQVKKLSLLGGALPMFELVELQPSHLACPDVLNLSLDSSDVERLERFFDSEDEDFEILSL
# GRK2 aptamer HTS: blocks RNA aptamer binding to human GRK2; P25098; inhibition of aptamer binding, % at 10 µM; bead flow cytometry, FAM-aptamer displacement from GRK2; 0.59% of 330,000 active;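 active = inhibition of aptamer binding above 40%, roughly 3 SD of noise, on plates passing a quality check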;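 also: median bead fluorescence of bound FAM aptamer so fluorescent compounds give negative values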
# Yeast superoxide: caloric restriction mimetics inhibiting age-related superoxide in yeast; superoxide response (% of plate mean), % at 10 µM; 0.18% of 330,000 active; S. cerevisiae aged cells, superoxide DHE fluorescence; stronger effect = lower value;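 active = superoxide response under a set limit, about three screen SD below normal, cut at about 65% in these data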;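 also: yeast aged for seven days with compound at 30 °C before DHE staining; 100% = average MFI of all compound-treated wells on the plate with controls excluded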
# Efflux pump mplx: antifungal efflux pump inhibition, Nile Red retention | S. cerevisiae Candida pump triplex | inhibition, % at 10 µM | 0.44% of 330,000 active | AID 485275;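 active = plate passing quality check with inhibition over a set limit, or well fluorescence over plate mean plus 4 SD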;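 also: Nile Red retained in pooled yeast measured as flow cytometry median fluorescence; 0% = buffer negative control and 100% = Enniatin B positive control; higher means more Nile Red kept so more efflux inhibition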
# ATG4B conf: confirmation of human ATG4B inhibitors | shares compounds with ATG4B inh | ATG4B protease fluorescent substrate cleavage assay | 92% of 320 active | inhibition, % at 8.33 µM; in the data active = inhibition above about 39%
# PLA2 counter: counter-screen for ATG4B inhibitors: human phospholipase A2; shares compounds with ATG4B inh; purified PLA2, NBD-C6-HPC fluorescence, 45 min; inhibition, % at 8.33 µM; 66% of 1,600 active; in the data active = inhibition above about 50%
# Target sequence (P04054 whole entry, looked up): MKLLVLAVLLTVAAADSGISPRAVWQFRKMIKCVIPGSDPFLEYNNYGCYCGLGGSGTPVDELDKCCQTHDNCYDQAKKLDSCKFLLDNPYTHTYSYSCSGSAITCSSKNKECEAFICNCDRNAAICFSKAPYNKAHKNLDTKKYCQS
# The depositor's hits bear a star; · = no result given.
SMILES,ATG4B inh,GRK2 aptamer HTS,Yeast superoxide,Efflux pump mplx,PLA2 counter,others
O=C(COC(=O)c1ncc(Cl)c(Cl)c1Cl)c1ccc(Cl)s1,40,0,85,0,22,
CN1CCN(C(=O)C2CCN(c3ncnc4c3nc3n4CCCCC3)CC2)CC1,10,3,88,0,·,
Cc1cc(O)cc(C)c1NS(=O)(=O)c1ccc2ccccc2c1,4,3,104,0,·,
CC(C)[C@H](NS(=O)(=O)c1ccccc1)C(=O)OCC(=O)Nc1ccccc1Sc1ccccc1,94*,0,91,0,92*,
Cc1ccccc1CSc1ccc(-c2ccc3c(c2)OCO3)nn1,45*,5,89,0,27,
Oc1ccc(C2C(c3ccccc3)=NN=C(c3ccccc3F)N2O)c(O)c1 (configuration not stated),63*,3,104,0,84*,
Cc1c(C(=O)O)cccc1-n1c(C)cc(/C=N/Nc2ccc([N+](=O)[O-])cn2)c1C,3,0,93,0,·,
O=C(O)c1cc(NN=C2c3ccccc3-c3ccccc32)ccc1Cl,45*,6,132,0,39,ATG4B conf=62*
CCOC(=O)CC(NC(=O)C1c2ccccc2Oc2ccccc21)c1ccccc1Cl (configuration not stated),7,7,97,0,·,
O=C(Nc1ccccc1Cl)C1CCCN(c2ncnc3c2nc2n3CCCCC2)C1 (configuration not stated),5,0,133,0,·,
O=C(CN1CCN(C(=O)C2CCCO2)CC1)Nc1ccc(Br)cc1 (configuration not stated),-7,0,103,0,·,
Cc1ccc(C2CC(C(F)F)n3ncc(C(=O)Nc4cnn(Cc5ccccc5C)c4)c3N2)cc1 (configuration not stated),54*,2,108,0,71*,
COc1ccc(CC(=O)NNC(=O)COc2ccc(C)cc2)cc1S(=O)(=O)N1CCOCC1,5,0,98,0,·,
O=C(CNCCc1ccc(Cl)cc1Cl)NCc1ccco1,41*,0,94,0,45,ATG4B conf=66*
O=C(NCc1cccc(C(F)(F)F)c1)c1cc(Cl)cc(Cl)c1,52*,1,75,0,42,ATG4B conf=60*
Cc1ccc(OCc2nnc(SCC(=O)c3ccccc3)n2Cc2ccco2)cc1,60*,3,88,0,63*,
O=C(c1nn(Cc2ccccc2)c(=O)c2ccccc12)N1CCN(C/C=C/c2ccccc2)CC1,49*,2,108,0,55*,
CN(CC(=O)Nc1ccc(F)cc1)C(=O)CSc1ncccn1,-6,0,87,0,·,
COc1ccccc1C1C2=C(N=c3s/c(=C/c4cccc(OCC(=O)O)c4)c(=O)n31)c1ccccc1CC2 (configuration not stated),50*,2,97,0,56*,
O=C(O)COc1ccccc1/C=C1\SC(=S)N(/N=C/c2ccccc2O)C1=O,48*,1,102,0,35,ATG4B conf=68*
CCOc1ccc(-n2ccn(CC(=O)NCCc3ccccc3)c(=O)c2=O)cc1,1,·,·,·,·,
CC(C)CC(=O)c1c[nH]c(C(=O)NCCCn2ccnc2)c1,-2,0,101,0,·,
CN1CCN(C2=C(NS(=O)(=O)c3cccs3)C(=O)c3ccccc3C2=O)CC1,-4,1,121,0,·,
COc1cccc(-c2c(C#N)c(N)nc3c2c(C)nn3-c2ccccc2)c1O,-5,0,82,0,·,
O=C(CSc1cccc[n+]1[O-])Nc1ccccc1C(F)(F)F,1,1,102,0,·,
SMILES,ATG4B inh,GRK2 aptamer HTS,Yeast superoxide,Efflux pump mplx,PLA2 counter,others
CCCCSc1nc2c(cc1C#N)CCC2,8,0,85,0,·,
O=C(Nc1nc(-c2ccccc2)cs1)c1cccc([N+](=O)[O-])c1C(=O)O,55*,0,111,0,65*,
COc1ccc(C(=O)OCC(=O)NC2CCCCCC2)cc1OC,1,1,131,0,·,
CC(=O)NN1C(=O)/C(=C2/Sc3ccccc3N2C)SC1=S,1,4,110,0,·,
Cc1ccc(N(C(=O)CCC(=O)Nc2cc(C)on2)C(C(=O)NC2CCCC2)c2ccncc2)cc1 (configuration not stated),-10,0,95,0,·,
Cc1ccc(S(=O)(=O)/C(C#N)=C/c2c(N3CCN(C)CC3)nc3c(C)cccn3c2=O)cc1,50*,4,101,0,59*,
Cc1noc(C)c1CSc1nc2ccccc2c(=O)n1-c1ccc(Cl)cc1,71*,0,97,0,70*,
CCCc1nnc2c(N(C)S(=O)(=O)c3ccc(C)cc3)nc3ccccc3n12,8,2,70,0,·,
CN(C)S(=O)(=O)c1ccc(C(=O)NCc2ccco2)cc1,3,0,98,0,·,
O=C(CNS(=O)(=O)c1ccc(Br)cc1)NCc1ccncc1,1,3,128,0,·,
O=c1c2ccccc2nc(SCc2ccc([N+](=O)[O-])cc2)n1-c1ccccc1,40*,2,97,0,50,
Cc1ccc(NS(=O)(=O)c2cc([N+](=O)[O-])ccc2NNC(=S)Nc2cc(C)ccc2C)c(C)c1,58*,1,95,0,73*,
CN(CC1CCCO1)S(=O)(=O)c1ccc(C(=O)Nc2ccccc2F)cc1 (configuration not stated),2,3,89,0,·,
Cc1c(Cl)c([N+](=O)[O-])nn1CCCC(=O)Nc1sc2c(c1C#N)CCC2,49*,1,128,0,65*,
OC(c1cc(-c2cccc(Cl)c2)nc2ccccc12)C1CCCCN1 (configuration not stated),42*,·,·,·,66*,
Cc1ccc(NC(=O)CC2NCCNC2=O)cc1Cl (configuration not stated),-3,4,109,0,·,
CCc1nc(SCC(=O)Nc2cc(OC)ccc2OC)c2c(C)c(C)sc2n1,37,2,97,0,·,
CC(=O)Nc1ccc(NC2=Nc3ccccc3N3C2=Nc2c(c(C)nn2-c2ccccc2)C3c2ccccc2)cc1 (configuration not stated),15,7,99,0,·,
O=C(Nc1cccc(Cl)c1N1CCCC1)c1cccc(-c2cc3ccccc3oc2=O)c1,50*,0,86,0,25,ATG4B conf=59*
Cc1nc2c(C(=O)NCCc3ccccc3Cl)c[nH]n2c(=O)c1Cl,43*,4,97,0,57*,
